# What was measured:
# Test in all cases: DAPPL (digital affinity profiling via proximity ligation, sequencing); 10 mM Tris-HCl pH 7.5, 50 mM NaCl, 1 mM DTT, 4% glycerol, room temperature, 30 min; GST-TFs on glutathione beads, 16-mer random dsDNA library, 0.1% formaldehyde crosslink after washing; high values mean tight binding
# FLI1 = biological target: T1, FLI1 (Homo sapiens, UniProt Q01543 1-452); details: protein: recombinant; tags: N-terminal GST; dsDNA, one strand shown
# T1 sequence: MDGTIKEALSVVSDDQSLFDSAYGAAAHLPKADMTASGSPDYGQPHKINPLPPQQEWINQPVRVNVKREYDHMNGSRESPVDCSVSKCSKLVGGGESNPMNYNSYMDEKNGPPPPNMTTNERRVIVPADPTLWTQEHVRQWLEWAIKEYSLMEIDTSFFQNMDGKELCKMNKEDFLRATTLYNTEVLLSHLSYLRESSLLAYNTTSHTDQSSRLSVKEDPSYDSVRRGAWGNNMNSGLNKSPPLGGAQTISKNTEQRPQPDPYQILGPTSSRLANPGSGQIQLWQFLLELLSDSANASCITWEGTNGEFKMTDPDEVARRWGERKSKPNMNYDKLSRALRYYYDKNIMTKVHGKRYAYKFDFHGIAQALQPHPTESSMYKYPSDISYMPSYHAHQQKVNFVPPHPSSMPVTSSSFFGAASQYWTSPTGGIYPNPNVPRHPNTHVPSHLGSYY
# Method in brief: (§1)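 Pools of DNA-barcoded human transcription factors, expressed in yeast as GST fusions on glutathione beads and combined with a tag-only sample, were incubated with 200 nmole of a 16-mer random double-stranded DNA library. Incubation took 30 min at room temperature in Tris/NaCl/DTT/glycerol buffer and was followed by washing, 0.1% formaldehyde crosslinking, proximity ligation (BsaI/T4 ligase, 1 h, 37 °C), PCR amplification and sequencing on an Illumina NextSeq500. Binding signal is the ratio of a hexamer's read frequency for a factor to its frequency for the tag-only sample.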
# ELK1 = biological target: T2, ELK1 (Homo sapiens, UniProt P19419 1-428); details: protein: recombinant; tags: N-terminal GST; dsDNA, one strand shown
# T2 sequence: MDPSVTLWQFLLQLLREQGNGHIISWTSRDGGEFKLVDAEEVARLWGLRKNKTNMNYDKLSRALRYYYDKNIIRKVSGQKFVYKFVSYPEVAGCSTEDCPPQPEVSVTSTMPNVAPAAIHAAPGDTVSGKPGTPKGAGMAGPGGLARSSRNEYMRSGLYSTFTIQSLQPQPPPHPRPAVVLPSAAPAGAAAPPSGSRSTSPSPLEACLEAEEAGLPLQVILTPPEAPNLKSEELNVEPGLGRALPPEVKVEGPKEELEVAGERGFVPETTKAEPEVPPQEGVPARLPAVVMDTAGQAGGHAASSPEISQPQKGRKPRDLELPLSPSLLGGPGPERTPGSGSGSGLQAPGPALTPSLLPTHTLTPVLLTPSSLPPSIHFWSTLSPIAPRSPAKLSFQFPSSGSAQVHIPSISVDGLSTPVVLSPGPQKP
# Method in brief: as §1
# GABPA = biological target: T3, GABPA (Homo sapiens, UniProt Q06546 1-454); details: protein: recombinant; tags: N-terminal GST; dsDNA, one strand shown
# T3 sequence: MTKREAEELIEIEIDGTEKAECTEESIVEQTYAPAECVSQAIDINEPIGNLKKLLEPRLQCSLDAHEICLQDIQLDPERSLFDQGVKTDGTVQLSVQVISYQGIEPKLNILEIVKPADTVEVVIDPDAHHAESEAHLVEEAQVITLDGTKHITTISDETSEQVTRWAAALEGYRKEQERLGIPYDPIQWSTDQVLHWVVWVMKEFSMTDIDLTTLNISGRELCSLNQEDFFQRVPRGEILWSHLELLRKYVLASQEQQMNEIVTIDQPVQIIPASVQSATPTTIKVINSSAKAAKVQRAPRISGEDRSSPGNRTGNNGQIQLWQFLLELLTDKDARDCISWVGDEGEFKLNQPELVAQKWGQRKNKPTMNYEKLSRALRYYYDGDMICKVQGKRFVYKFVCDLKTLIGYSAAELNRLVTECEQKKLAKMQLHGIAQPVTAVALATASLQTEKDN
# Method in brief: as §1
# ERG = biological target: T4, ERG (Homo sapiens, UniProt P11308 1-479); details: protein: recombinant; tags: N-terminal GST; dsDNA, one strand shown
# T4 sequence: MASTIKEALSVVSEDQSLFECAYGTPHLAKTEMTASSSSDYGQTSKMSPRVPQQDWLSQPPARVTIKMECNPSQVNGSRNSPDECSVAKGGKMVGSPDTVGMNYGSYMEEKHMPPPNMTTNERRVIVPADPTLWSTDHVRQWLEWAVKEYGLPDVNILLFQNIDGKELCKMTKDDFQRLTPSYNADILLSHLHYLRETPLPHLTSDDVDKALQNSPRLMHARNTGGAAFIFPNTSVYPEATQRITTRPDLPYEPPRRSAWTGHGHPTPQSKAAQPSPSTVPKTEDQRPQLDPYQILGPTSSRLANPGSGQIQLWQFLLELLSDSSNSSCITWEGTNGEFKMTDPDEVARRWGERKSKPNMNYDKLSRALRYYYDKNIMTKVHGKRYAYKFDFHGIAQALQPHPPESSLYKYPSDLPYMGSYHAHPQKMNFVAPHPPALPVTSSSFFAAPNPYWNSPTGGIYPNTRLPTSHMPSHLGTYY
# Method in brief: as §1
# ELF1 = ELF1 (Homo sapiens, UniProt P32519 1-619); details: protein: recombinant; tags: N-terminal GST; dsDNA, one strand shown
# Method in brief: as §1
# EHF = biological target: T5, EHF (Homo sapiens, UniProt Q9NZC4 1-300); details: protein: recombinant; tags: N-terminal GST; dsDNA, one strand shown
# T5 sequence: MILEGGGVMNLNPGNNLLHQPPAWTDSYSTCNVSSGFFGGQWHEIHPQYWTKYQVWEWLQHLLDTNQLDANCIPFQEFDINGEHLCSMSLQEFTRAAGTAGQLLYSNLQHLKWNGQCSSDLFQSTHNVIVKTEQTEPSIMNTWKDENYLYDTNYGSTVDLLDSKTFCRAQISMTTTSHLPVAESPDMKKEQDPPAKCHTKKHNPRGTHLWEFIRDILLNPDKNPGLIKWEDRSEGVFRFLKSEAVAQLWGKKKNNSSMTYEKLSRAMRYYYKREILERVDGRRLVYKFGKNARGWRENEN
# Method in brief: as §1
# SPI1 = SPI1 (Homo sapiens, UniProt P17947 1-270); details: protein: recombinant; tags: N-terminal GST; dsDNA, one strand shown
# Method in brief: as §1
# SPIB = SPIB (Homo sapiens, UniProt Q01892 1-262); details: protein: recombinant; tags: N-terminal GST; dsDNA, one strand shown
# Method in brief: as §1
# ELK3 = biological target: T6, ELK3 (Homo sapiens, UniProt P41970 1-407); details: protein: recombinant; tags: N-terminal GST; dsDNA, one strand shown
# T6 sequence: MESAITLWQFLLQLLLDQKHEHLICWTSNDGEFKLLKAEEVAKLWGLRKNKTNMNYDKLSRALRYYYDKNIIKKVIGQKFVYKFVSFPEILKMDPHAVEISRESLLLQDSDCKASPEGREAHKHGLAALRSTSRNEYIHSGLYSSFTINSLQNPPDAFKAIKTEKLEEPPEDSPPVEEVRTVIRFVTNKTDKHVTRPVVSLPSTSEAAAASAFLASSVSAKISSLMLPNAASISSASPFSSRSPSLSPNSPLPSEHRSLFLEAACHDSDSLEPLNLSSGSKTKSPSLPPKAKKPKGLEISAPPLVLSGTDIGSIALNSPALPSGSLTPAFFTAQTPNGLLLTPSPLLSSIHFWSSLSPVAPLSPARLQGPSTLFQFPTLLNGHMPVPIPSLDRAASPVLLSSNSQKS
# Method in brief: as §1
# FEV = biological target: T7, FEV (Homo sapiens, UniProt Q99581 1-238); details: protein: recombinant; tags: N-terminal GST; dsDNA, one strand shown
# T7 sequence: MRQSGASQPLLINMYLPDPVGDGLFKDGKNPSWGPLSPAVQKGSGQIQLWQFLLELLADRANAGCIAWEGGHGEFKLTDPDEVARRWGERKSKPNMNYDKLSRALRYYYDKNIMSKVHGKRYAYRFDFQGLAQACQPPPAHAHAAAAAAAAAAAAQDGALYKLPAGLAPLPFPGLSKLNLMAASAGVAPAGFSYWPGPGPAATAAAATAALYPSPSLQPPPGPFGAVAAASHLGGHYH
# Method in brief: as §1
# ETV5 = ETV5 (Homo sapiens, UniProt P41161 1-510); details: protein: recombinant; tags: N-terminal GST; dsDNA, one strand shown
# Method in brief: as §1
# HSF1 = HSF1 (Homo sapiens, UniProt Q00613 1-529); details: protein: recombinant; tags: N-terminal GST; chain copies: 3; dsDNA, one strand shown
# Method in brief: as §1
# SPIC = biological target: T8, SPIC (Homo sapiens, UniProt Q8N5J4 1-248); details: protein: recombinant; tags: N-terminal GST; dsDNA, one strand shown
# T8 sequence: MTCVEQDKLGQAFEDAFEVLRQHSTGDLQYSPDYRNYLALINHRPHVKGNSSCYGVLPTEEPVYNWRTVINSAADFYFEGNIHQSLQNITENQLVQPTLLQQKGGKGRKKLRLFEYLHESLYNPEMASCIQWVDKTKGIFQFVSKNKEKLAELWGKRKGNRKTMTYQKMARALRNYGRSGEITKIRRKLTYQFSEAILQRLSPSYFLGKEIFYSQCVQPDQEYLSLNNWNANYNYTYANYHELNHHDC
# Method in brief: as §1
# ELF4 = ELF4 (Homo sapiens, UniProt Q99607 1-663); details: protein: recombinant; tags: N-terminal GST; dsDNA, one strand shown
# Method in brief: as §1
# ELK4 = biological target: T9, ELK4 (Homo sapiens, UniProt P28324-2 1-405); details: protein: recombinant; tags: N-terminal GST; dsDNA, one strand shown
# T9 sequence: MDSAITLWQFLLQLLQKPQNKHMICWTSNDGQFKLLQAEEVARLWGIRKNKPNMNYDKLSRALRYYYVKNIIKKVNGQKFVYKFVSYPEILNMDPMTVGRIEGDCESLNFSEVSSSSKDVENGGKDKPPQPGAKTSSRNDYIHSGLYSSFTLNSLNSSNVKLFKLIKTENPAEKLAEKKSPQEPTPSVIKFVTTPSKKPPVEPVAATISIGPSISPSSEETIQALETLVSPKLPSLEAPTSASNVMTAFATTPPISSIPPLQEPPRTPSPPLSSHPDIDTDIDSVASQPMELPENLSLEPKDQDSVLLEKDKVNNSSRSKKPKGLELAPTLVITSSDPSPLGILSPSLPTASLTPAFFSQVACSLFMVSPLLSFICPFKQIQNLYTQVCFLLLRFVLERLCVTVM
# Method in brief: as §1
# ETV2 = biological target: T10, ETV2 (Homo sapiens, UniProt O00321 1-342); details: protein: recombinant; tags: N-terminal GST; dsDNA, one strand shown
# T10 sequence: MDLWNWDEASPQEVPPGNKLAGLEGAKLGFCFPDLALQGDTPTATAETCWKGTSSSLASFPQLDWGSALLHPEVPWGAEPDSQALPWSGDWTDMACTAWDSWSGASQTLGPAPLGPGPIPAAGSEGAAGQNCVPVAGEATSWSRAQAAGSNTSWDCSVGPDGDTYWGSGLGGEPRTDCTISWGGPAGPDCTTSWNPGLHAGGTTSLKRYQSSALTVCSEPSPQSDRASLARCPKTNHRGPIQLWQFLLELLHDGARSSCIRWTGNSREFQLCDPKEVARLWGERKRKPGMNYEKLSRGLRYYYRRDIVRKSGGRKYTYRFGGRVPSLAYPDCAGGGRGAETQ
# Method in brief: as §1
# ELF3 = biological target: T11, ELF3 (Homo sapiens, UniProt P78545 1-371); details: protein: recombinant; tags: N-terminal GST; dsDNA, one strand shown
# T11 sequence: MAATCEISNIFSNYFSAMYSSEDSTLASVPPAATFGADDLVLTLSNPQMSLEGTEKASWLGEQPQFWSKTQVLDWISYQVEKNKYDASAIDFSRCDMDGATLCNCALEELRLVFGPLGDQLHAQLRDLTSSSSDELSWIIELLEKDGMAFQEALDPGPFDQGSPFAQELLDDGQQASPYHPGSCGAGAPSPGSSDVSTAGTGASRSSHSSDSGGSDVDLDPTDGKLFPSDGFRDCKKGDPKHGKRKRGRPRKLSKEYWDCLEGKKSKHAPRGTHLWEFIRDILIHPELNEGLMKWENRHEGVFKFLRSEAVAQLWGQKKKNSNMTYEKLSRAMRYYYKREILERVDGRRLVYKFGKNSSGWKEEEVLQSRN
# Method in brief: as §1
# CRX = CRX (Homo sapiens, UniProt O43186 1-299); details: protein: recombinant; tags: N-terminal GST; dsDNA, one strand shown
# Method in brief: as §1
# ETV1 = ETV1 (Homo sapiens, UniProt P50549 1-477); details: protein: recombinant; tags: N-terminal GST; dsDNA, one strand shown
# Method in brief: as §1
# Sequence of HSF1 (Q00613 whole entry): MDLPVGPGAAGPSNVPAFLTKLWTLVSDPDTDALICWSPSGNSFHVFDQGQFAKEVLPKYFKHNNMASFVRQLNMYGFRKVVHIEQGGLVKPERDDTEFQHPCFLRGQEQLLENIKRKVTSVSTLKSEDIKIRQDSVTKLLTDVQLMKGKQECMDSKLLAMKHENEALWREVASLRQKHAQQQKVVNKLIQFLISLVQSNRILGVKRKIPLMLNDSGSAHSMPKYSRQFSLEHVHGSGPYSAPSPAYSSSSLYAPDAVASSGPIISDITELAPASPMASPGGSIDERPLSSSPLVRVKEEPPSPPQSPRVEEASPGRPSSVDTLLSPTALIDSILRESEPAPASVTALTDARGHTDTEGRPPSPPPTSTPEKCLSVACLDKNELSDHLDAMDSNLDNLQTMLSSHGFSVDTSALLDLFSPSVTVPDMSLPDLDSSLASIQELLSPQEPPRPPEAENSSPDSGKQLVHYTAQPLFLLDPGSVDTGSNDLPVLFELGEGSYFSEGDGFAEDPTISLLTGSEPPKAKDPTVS
# Sequence of CRX (O43186 whole entry): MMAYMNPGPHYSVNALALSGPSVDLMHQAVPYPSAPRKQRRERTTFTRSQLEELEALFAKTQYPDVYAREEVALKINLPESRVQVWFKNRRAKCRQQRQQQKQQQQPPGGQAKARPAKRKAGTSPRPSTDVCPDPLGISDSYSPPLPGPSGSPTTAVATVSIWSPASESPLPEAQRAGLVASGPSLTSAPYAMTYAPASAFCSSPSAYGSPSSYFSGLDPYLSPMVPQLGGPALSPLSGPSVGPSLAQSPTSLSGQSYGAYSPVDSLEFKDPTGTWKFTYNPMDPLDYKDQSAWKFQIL
# Sequence of ELF1 (P32519 whole entry): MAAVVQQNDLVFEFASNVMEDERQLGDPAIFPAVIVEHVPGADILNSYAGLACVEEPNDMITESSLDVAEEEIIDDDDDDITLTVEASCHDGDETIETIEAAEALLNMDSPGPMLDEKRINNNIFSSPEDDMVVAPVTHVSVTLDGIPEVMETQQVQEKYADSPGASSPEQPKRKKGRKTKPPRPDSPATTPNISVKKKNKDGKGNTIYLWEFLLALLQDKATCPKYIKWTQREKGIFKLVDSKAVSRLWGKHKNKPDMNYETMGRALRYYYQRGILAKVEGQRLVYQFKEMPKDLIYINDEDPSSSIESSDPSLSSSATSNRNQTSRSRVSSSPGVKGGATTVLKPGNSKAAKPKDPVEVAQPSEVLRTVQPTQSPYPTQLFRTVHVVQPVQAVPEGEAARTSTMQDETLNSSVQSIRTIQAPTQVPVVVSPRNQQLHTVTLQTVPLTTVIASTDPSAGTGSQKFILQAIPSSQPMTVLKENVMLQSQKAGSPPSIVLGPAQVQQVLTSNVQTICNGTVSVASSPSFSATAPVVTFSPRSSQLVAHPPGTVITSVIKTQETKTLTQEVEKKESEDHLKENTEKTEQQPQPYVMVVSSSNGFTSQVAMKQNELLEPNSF
# Sequence of ETV5 (P41161 whole entry): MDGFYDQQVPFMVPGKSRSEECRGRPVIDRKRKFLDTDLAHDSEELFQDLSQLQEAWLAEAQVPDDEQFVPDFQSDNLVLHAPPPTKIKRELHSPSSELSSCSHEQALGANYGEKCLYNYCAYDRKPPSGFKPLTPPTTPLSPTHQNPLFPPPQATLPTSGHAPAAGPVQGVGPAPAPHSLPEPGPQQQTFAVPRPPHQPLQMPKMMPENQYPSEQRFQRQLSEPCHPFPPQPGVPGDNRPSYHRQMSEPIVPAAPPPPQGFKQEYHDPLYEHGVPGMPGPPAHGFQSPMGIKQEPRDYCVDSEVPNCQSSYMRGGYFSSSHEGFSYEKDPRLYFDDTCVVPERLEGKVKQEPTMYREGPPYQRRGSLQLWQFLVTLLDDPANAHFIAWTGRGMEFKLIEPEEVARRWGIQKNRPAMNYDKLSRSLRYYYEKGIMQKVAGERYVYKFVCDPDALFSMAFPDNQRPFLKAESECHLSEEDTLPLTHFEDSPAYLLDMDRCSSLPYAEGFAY
# Sequence of ELF4 (Q99607 whole entry): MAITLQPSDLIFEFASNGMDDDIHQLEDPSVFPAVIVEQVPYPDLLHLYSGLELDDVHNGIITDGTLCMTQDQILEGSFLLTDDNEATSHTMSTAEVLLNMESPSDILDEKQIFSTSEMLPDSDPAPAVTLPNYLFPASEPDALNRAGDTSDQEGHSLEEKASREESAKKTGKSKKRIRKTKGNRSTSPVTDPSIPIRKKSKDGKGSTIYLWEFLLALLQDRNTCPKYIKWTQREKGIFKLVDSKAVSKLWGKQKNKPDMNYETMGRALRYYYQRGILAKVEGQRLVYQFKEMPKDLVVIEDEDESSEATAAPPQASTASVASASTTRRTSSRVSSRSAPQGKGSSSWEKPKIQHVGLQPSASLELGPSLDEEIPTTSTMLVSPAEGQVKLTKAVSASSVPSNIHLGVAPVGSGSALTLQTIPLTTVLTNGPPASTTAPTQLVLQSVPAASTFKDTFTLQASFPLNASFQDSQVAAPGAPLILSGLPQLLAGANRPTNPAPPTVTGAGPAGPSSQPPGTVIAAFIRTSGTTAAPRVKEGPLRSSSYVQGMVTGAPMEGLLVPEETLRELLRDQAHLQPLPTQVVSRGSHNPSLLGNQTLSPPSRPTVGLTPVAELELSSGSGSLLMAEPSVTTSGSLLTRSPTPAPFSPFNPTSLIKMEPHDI
# Sequence of SPIB (Q01892 whole entry): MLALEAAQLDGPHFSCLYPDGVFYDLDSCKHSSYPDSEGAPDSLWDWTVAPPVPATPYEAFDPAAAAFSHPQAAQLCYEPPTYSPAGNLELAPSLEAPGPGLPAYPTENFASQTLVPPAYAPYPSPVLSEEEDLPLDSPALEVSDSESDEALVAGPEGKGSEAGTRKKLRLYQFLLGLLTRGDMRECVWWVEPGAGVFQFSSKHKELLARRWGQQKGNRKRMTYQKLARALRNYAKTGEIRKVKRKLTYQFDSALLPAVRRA
# Sequence of ETV1 (P50549 whole entry): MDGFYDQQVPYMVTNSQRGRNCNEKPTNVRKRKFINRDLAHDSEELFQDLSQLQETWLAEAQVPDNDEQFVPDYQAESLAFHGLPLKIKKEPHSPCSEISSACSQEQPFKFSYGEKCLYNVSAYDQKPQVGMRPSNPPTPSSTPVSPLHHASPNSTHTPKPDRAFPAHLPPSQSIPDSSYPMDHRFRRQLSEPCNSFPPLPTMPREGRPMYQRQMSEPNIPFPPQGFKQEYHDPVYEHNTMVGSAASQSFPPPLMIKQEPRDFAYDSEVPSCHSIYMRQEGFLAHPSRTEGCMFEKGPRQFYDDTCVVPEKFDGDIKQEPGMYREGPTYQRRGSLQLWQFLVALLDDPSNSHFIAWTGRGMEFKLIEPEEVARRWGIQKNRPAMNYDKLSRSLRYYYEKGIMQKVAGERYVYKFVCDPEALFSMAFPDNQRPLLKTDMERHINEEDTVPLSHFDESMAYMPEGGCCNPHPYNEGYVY
sequence,measurement,setting,value
ATCTGG,binding signal,FLI1,"1.19 fold enrichment (6-mer frequency, TF over GST control)"
same,binding signal,ELK1,"1.01 fold enrichment (6-mer frequency, TF over GST control)"
same,binding signal,GABPA,"1.17 fold enrichment (6-mer frequency, TF over GST control)"
same,binding signal,ERG,"1.14 fold enrichment (6-mer frequency, TF over GST control)"
same,binding signal,ELF1,"1.18 fold enrichment (6-mer frequency, TF over GST control)"
same,binding signal,EHF,"1.12 fold enrichment (6-mer frequency, TF over GST control)"
same,binding signal,SPI1,"1.12 fold enrichment (6-mer frequency, TF over GST control)"
same,binding signal,SPIB,"1.14 fold enrichment (6-mer frequency, TF over GST control)"
same,binding signal,ELK3,"1.09 fold enrichment (6-mer frequency, TF over GST control)"
same,binding signal,FEV,"1.23 fold enrichment (6-mer frequency, TF over GST control)"
same,binding signal,ETV5,"1.11 fold enrichment (6-mer frequency, TF over GST control)"
same,binding signal,HSF1,"2.08 fold enrichment (6-mer frequency, TF over GST control)"
same,binding signal,SPIC,"1.1 fold enrichment (6-mer frequency, TF over GST control)"
same,binding signal,ELF4,"1.22 fold enrichment (6-mer frequency, TF over GST control)"
same,binding signal,ELK4,"1.31 fold enrichment (6-mer frequency, TF over GST control)"
same,binding signal,ETV2,"1.23 fold enrichment (6-mer frequency, TF over GST control)"
same,binding signal,ELF3,"1.23 fold enrichment (6-mer frequency, TF over GST control)"
same,binding signal,CRX,"1.65 fold enrichment (6-mer frequency, TF over GST control)"
same,binding signal,ETV1,"1.24 fold enrichment (6-mer frequency, TF over GST control)"

# Reference: PMC7862700, “An all-to-all approach to the identification of sequence-specific readers for epigenetic DNA modifications on cytosine”
